# Screening data (PubChem BioAssay)
# Pf Dd2 growth: inhibitors of Plasmodium falciparum Dd2 growth | Potency, µM (series often up to 28.9 µM), without a hit: at the highest dose activity, negative = inhibition, actives largely listed as inhibitors | hit rate 4.3% among 120,000 | P. falciparum Dd2 growth, SYBR Green, 72 h; active means well fitted inhibition curve with a large enough effect;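 further: plate controls were DMSO vehicle for no effect and reference drug for full effect; nearly all actives have a fitted effect of over 65% in size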
#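 Infected erythrocytes (Dd2, 0.3% parasitemia, 2.5% hematocrit final) are added to compound in RPMI-1640/Albumax II medium, grown 72 h at 37C in low oxygen, then lysed with saponin/Triton-X containing SYBR Green and read by fluorescence.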
# An asterisk follows results filed as active; i = inactive; [ ] = dose if it differs, or a comment. The full list was thinned out, with hits kept by preference. Potency means the concentration at half of the fitted maximal effect.
SMILES,Pf Dd2 growth
O=C(NCc1ccco1)C1CCc2nc(N3CCN(C(=O)C4CCC4)CC3)sc2C1 (stereo not given),i
O=S(=O)(c1ccc(-c2ccno2)s1)N1CCC2(CCNCC2)C1,-21%
CC(=O)N1CCC2(CC1)CN([S+](C)(=O)[O-])Cc1ccccc1O2,i
COC[C@@H]1CN(C(=O)COc2ccc(Cl)cc2)C[C@H]1C(N)=O,-1%
Cc1cc(C)n(CCC(=O)NCC2CCN(c3cc(-c4ccccc4)[nH]n3)CC2)n1,11µM*
CCCN(CC1CCOC1)C(=O)Nc1ccc(C)c(F)c1 (stereo not given),i[5.79 µM]
COC(=O)[C@@H]1Cc2ncn(C)c2CN1C(=O)CC(C)(C)CC(=O)O,10%[44.1 µM]
Cc1ccc(-c2ncc(C(=O)Nc3ccc(F)c(F)c3)c(-c3ccncc3)n2)cc1,-22%
O=C(NCCc1cccs1)c1noc(-c2ccc(F)cc2)n1,-8%
Cc1ccc(C2Cn3nnc(C(=O)N4CCC(C(=O)NCc5ccccc5Cl)CC4)c3CO2)cc1 (stereo not given),i
CCCNC(=O)c1c(OCC2CC2)cc(=O)n2c1CCOCC2,-1%
COc1ccc(Nc2cnc3ccc(N4CCOCC4)nn23)cn1,i
Cc1cc(C)c(S(=O)(=O)N2CC(c3nc(-c4ccncc4)no3)C2)cc1C,-21%
OC(COc1cccc(CN2CCC(c3ncon3)CC2)c1)CN1CCOCC1 (stereo not given),-3%
COc1ccc(S(=O)(=O)N2Cc3ccccc3CC2C(=O)Nc2cccc(C)c2)cc1OC (stereo not given),-13%
CCN1CCN(C(=O)Cn2ncc3c4ccccc4n(Cc4ccccc4F)c3c2=O)CC1,11µM*
C[C@H]1CCCN1C(=O)c1nnc(CNc2ccccc2Cl)n1-c1ccccc1,-7%[44.1 µM]
COc1ccc(CCNC(=O)c2ccc3[nH]c(C)c(C)c3c2)cc1OC,i
Cn1cc(-c2cc3c(ccn3C)c(C(=O)NCCc3cnc[nH]3)n2)cn1,3%[44.1 µM]
CN1CCC(C(=O)N2Cc3ccccc3CC3(CCCN(CC4CCNC4)C3)C2)CC1 (stereo not given),8%
COC(=O)[C@H]1CN(C(=O)c2cccnc2)CCN1C(=O)C1CCCCC1,i
COCCNC(=O)[C@@H]1C[C@@H](O)CN1C1CCN(C(=O)c2nn(C)c3ccccc23)CC1,-10%
CC(=O)Nc1ccc(C2(C(=O)N3CCC(N4CCCCC4)CC3)CCCCC2)cc1,13µM*
COC[C@@H]1CCCN1Cc1cc2ccc(C)cc2nc1-c1ccc(OC)cc1,14µM*
c1ccc(-c2[nH]ncc2CN2CCCC(N3CCN(c4ccccc4)CC3)C2)cc1 (stereo not given),-3%
SMILES,Pf Dd2 growth
O=C(c1ccoc1)N1CCCn2cc(-c3ccccc3F)nc21,i
CC1=C[C@@H](CN2CCC(O)CC2)[C@H](C(C)C)C[C@H]1Cc1nnc(C)o1,-27%[44.1 µM]
Cc1ccc2c(c1)nc1n2[C@@H](CNC(=O)c2cccnc2)COC1,0%[44.1 µM]
COCCN(CCOC)CC[C@@H]1CC[C@H](O)[C@@H](C(=O)Nc2ccccc2)O1,16µM*
O=C1N2CCCC2CN1C1CCN([S+](=O)([O-])c2cccc(C(F)(F)F)c2)CC1 (stereo not given),-24%
O=C(O)c1cccc(C2CCCN(C(=O)c3ccc4c(c3)ncn4CCO)C2)c1 (stereo not given),-4%
CCOC(=O)c1sc(NC(=O)C(C)Sc2nc(-c3ccccc3)cc(C(F)(F)F)n2)c(C(=O)OC)c1C (stereo not given),0.71µM*
COc1ccc(-c2cc(CC3(NCC(C)(C)C)COC3)no2)cc1,-9%[44.1 µM]
COc1ccc(Nc2ncc(C(=O)Nc3cccc(Cl)c3)c3ccccc23)cc1,i
Cc1cccc([S+](=O)([O-])N2CCC3(CC2)OCCN(c2cccnc2)C3=O)c1,i
COCCCNC(=O)C(NC(=O)c1cccc(C)c1)C1CCN(C(=O)c2ccccc2)CC1 (stereo not given),-18%
CN(C)C[C@@H]1CN(c2ncccn2)C[C@H]1NC(=O)c1ccnn1C,15%
CC(=O)c1ccc(NC(=O)CC2Nc3cccc4cccc(c34)NC2=O)cc1 (stereo not given),-1%
Cc1ccc(C)c(C(=O)NCCn2ccn3nc(-c4cc(C)ccc4C)cc3c2=O)c1,i
CC(=O)Nc1ccc2c(c1)nc1n2[C@@H](CNC2CCOCC2)COC1,24%[44.1 µM]
CN(Cc1cccc(CCN)c1)Cc1cnn(-c2ccc(F)cc2)c1,10µM*
CCc1nnc2ccc(NCc3ccccc3)nn12,6.3µM*
COCCCNC(=O)C1CCN(c2nn3cc(-c4ccc(F)cc4)nc3s2)CC1,-4%
COc1ccc(CN2CCc3nc(C(=O)NCc4cccc(F)c4)oc3CC2)cc1,-3%[44.1 µM]
CSc1ccc(/C=C/c2nc3ccccc3n2S(=O)(=O)c2cccc(Cl)c2)cc1,i
